Results taken from PubChem BioAssay (EPA / NIEHS).
Records with an inconclusive call do not appear. The source made the active and inactive calls. The calls were made as follows: active = hit-call score of the fitted dose curve at least 0.9, where 1 is the maximum; inconclusive = response in the unintended direction; inactive = score below 0.9.

test: ATG_XTT_Cytotoxicity: Cytotoxicity Assessment in the Attagene TRANS-FACTORIAL HepG2 Assay (AID 2283584)
Method in brief: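 Cells: human HepG2, transiently transfected with MRTU reporter constructs. Exposure 24 h. Readout: XTT, cell number. Baseline/neg ctrl DMSO; loss-of-signal scored.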

SMILES | outcome
CN1Cc2c(N)cccc2C(c2ccccc2)C1 (stereo not drawn) | inactive
CC1COc2ccccc2N1C(=O)C(Cl)Cl (stereo not drawn) | inactive
O=S(=O)(O)NC1CCCCC1 | inactive
CC(c1cc2ccccc2s1)N(O)C(N)=O (stereo not drawn) | inactive
Nc1nc2ccc([N+](=O)[O-])cc2s1 | inactive
CC1CCC(C(C)(C)O)CC1 (stereo not drawn) | inactive
Nc1ccc(F)c([N+](=O)[O-])c1 | inactive
O=C[C@H](O)[C@H](O)[C@H](O)CO | inactive
O=[N+]([O-])c1ccc(C=Cc2ccc([N+](=O)[O-])cc2S(=O)(=O)O)c(S(=O)(=O)O)c1 | inactive
CCCC(C)C=O (stereo not drawn) | inactive
O=CCCc1ccccc1 | inactive
CN(C)c1ccc(O)c2c1C[C@H]1C[C@H]3[C@H](N(C)C)C(=O)C(C(N)=O)=C(O)[C@@]3(O)C(=O)C1=C2O | inactive
N#Cc1ccc(CC(=NNC(=O)Nc2ccc(OC(F)(F)F)cc2)c2cccc(C(F)(F)F)c2)cc1 | inactive
CC(C)(CO)[N+](=O)[O-] | inactive
CC1(C)[C@H](C(=O)OCc2cccc(Oc3ccccc3)c2)[C@@H]1C=C(Cl)Cl | inactive
CC(CC(C)(C)C)CC(C)(C)CC(C)(C)C (stereo not drawn) | inactive
COc1cc2ncnc(Nc3cccc(Cl)c3)c2cc1OC | inactive
C=C(C)C(=O)OCc1ccccc1 | inactive
Cc1c(Cl)c(=O)oc2cc(O)ccc12 | inactive

SMILES | outcome
COc1cc(C(C)(C)C)c(O)c(C(C)(C)C)c1 | inactive
OCCOc1cccc(OCCO)c1 | inactive
CC1(C)OC[C@@H]2O[C@@]3(C(=O)O)OC(C)(C)O[C@H]3[C@@H]2O1 | inactive
CCCCCCCCCCCCOCCO | inactive
Cc1ccc(C(C)C)cc1O | inactive
COc1c(Cl)c(Cl)c(Cl)c(Cl)c1Cl | inactive
CSc1nnc(C(C)(C)C)c(=O)[nH]1 | inactive
COc1cc(C)cc(O)c1 | inactive
NCCCN1CCOCC1 | inactive
OC1C(O)C(O)C(O)C(O)C1O (stereo not drawn) | inactive
CCCCCCC#CC(=O)OC | inactive
CCCCC[Si](OCC)(OCC)OCC | inactive
Nc1cc([N+](=O)[O-])ccc1Cl | inactive
CCC/C=C/C=O | inactive
Cc1cccc(Nc2ccccc2C(=O)O)c1C | inactive
Nc1cc(N)cc(C(=O)O)c1 | inactive
CCCC[n+]1ccccc1 | inactive
OCc1cccnc1 | inactive
Clc1sc(Cl)c(Cl)c1Cl | inactive
